PubChem BioAssay (EPA / NIEHS)
Records with an inconclusive call do not appear. Activity calls are given as the source filed them. How the source made its calls: active means hit-call score of the fitted dose curve at least 0.9, where 1 is the maximum; inconclusive means response in the unintended direction; inactive means score below 0.9.

Columns and labels:
[1] = molecular target: human Peripheral-type Benzodiazepine Receptor (PBR), TSPO (gene 706) (UniProt P30536); experiment: NVS_MP_hPBR: NovaScreen (NVS) Membrane Protein Assay for human Peripheral-type Benzodiazepine Receptor (PBR) (AID 2283331);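 further: hits reduce radioligand binding relative to DMSO baseline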
Chain of human Peripheral-type Benzodiazepine Receptor (PBR), TSPO (gene 706) (P30536 whole entry, looked up): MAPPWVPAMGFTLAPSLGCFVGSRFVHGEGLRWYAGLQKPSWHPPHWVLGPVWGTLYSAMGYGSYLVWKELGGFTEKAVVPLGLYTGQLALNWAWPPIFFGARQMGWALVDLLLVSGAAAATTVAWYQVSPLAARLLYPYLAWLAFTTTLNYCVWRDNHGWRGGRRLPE
Procedure, shortened: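 Radioligand displacement on human colonic cell membranes, 1 h incubation; bound radioactivity by filtration and scintillation counting. Primary screen in duplicate at 25 uM single concentration, actives followed up in concentration series; loss of binding versus DMSO.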

[2] = molecular target: chimpanzee Androgen Receptor (AR), AR (gene 747460) (UniProt O97775); experiment: NVS_NR_cAR: NovaScreen (NVS) Nuclear Receptor Binding Assay for chimpanzee Androgen Receptor (AR) (AID 2283346);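 further: radioligand displacement from AR measured by scintillation counting in a cell-free assay; a loss of bound radioligand signal versus DMSO counts as binding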
Chain of chimpanzee Androgen Receptor (AR), AR (gene 747460) (O97775 whole entry, looked up): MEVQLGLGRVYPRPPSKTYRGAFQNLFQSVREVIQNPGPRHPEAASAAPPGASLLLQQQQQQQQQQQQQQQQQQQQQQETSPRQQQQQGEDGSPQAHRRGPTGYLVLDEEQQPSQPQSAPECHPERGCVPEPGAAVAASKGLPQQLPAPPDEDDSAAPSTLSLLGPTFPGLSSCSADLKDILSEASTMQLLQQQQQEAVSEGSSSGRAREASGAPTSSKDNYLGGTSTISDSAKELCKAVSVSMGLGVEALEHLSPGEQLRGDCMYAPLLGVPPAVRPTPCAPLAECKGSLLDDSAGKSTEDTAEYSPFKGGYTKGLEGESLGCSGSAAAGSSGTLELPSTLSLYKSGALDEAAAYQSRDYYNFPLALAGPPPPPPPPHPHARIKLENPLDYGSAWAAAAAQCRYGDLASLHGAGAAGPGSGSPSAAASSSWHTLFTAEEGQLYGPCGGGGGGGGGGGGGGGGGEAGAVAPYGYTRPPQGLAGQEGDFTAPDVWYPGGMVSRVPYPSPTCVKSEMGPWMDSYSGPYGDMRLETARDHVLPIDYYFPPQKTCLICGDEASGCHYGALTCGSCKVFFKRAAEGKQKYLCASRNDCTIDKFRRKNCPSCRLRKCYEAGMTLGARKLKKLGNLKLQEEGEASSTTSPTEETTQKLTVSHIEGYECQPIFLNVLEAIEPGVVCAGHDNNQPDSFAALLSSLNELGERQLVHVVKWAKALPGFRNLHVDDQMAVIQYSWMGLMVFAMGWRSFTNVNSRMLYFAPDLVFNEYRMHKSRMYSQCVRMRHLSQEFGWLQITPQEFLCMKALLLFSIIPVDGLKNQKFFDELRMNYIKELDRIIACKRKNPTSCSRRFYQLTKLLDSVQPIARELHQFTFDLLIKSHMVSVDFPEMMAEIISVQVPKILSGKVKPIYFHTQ
Procedure, shortened: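 Radioligand binding to chimpanzee AR expressed in Sf9/Sf21 cells, cell-free, measured 72 h after dosing by lysate-based scintillation counting. Loss of signal vs DMSO; initial duplicate screen at 25 uM, actives retested in concentration series.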

[3] = molecular target: Estrogen receptor (Homo sapiens) (UniProt P03372); experiment: NVS_NR_hER: NovaScreen (NVS) Nuclear Receptor Binding Assay for human Estrogen Receptor (ER) (AID 2283348)
Chain of Estrogen receptor (Homo sapiens) (P03372 whole entry, looked up, the tested form may be a part): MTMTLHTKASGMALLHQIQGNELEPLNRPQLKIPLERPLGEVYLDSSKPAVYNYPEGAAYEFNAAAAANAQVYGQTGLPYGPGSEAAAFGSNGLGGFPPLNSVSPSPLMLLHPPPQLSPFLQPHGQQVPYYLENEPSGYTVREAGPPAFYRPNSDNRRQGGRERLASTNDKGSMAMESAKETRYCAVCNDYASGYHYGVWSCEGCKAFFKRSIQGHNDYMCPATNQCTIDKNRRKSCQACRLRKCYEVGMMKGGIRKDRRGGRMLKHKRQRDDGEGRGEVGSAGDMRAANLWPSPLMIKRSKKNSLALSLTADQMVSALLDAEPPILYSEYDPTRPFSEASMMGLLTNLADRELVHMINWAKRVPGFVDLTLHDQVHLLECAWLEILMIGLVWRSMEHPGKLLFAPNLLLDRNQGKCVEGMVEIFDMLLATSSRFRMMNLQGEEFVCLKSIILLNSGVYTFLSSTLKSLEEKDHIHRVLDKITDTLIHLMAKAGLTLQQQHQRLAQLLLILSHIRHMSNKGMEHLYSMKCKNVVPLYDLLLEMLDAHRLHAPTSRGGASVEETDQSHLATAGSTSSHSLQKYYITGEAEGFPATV
Procedure, shortened: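 Radioligand competitive displacement binding to estrogen receptor from MCF7 extract, cell-free; 18 h after dosing, scintillation read-out. Primary screen in duplicate at 25 uM; actives followed up in concentration series; loss of signal vs DMSO.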

[4] = molecular target: Estrogen receptor (Homo sapiens) (UniProt P03372); experiment: OT_ER_ERaERa_1440: Odyssey Thera (OT) 24-hour HEK293T Protein-Complementation Assay for Estrogen Receptor-alpha/-alpha Homodimer (AID 2283349);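 further: hits raise fluorescence above DMSO for agonists and antagonists alike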
Procedure, shortened: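 HEK293T cells stably expressing the human ER alpha ligand-binding domain (aa 310-547) as a homodimer PCA were dosed for 24 hours. Fluorescence intensity was read by laser scanning cytometry, and gain of signal was fitted relative to DMSO vehicle.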

[5] = molecular target: rat Peripheral-type Benzodiazepine Receptor (PBR), Tspo (gene 24230) (UniProt P16257); experiment: NVS_MP_rPBR: NovaScreen (NVS) Membrane Protein Assay for rat Peripheral-type Benzodiazepine Receptor (PBR) (AID 2283335)
Chain of rat Peripheral-type Benzodiazepine Receptor (PBR), Tspo (gene 24230) (P16257 whole entry, looked up): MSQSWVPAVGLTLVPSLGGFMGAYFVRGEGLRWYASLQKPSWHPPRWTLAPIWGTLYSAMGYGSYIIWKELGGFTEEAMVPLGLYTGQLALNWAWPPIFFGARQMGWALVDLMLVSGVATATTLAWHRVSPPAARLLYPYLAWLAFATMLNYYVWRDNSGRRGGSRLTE
Procedure, shortened: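 Radioligand displacement, rat kidney membrane prep, 1 h exposure, filter-based scintillation read; DMSO baseline, loss-of-signal scored. Primary screen at 25 uM in duplicate, actives followed up in concentration series.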

[6] = molecular target: bovine Estrogen Receptor (ER), ESR1 (gene 407238) (UniProt P49884); experiment: NVS_NR_bER: NovaScreen (NVS) Nuclear Receptor Binding Assay for bovine Estrogen Receptor (ER) (AID 2283345);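 further: actives lower the bound radioligand count which means they displace the ER ligand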
Chain of bovine Estrogen Receptor (ER), ESR1 (gene 407238) (P49884 whole entry, looked up): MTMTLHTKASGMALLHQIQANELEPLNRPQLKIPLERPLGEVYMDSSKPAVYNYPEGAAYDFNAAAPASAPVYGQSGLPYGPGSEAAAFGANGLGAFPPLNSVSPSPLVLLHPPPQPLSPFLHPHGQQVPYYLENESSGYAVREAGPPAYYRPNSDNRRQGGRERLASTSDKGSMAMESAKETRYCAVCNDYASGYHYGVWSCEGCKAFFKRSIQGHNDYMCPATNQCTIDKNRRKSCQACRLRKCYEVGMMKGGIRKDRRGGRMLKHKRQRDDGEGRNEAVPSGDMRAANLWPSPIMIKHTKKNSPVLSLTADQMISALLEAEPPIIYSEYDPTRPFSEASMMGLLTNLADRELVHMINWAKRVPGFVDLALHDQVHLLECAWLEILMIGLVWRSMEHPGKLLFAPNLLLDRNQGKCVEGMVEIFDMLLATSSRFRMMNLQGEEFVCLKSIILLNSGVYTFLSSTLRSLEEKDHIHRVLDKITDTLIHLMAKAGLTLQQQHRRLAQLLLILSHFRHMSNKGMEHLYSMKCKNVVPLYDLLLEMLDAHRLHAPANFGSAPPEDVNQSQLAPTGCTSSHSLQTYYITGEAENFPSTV
Procedure, shortened: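 Displacement of a radioligand from estrogen receptor in bovine uterine membrane preparations; scintillation signal taken at 18 hours, DMSO as baseline. Single-concentration duplicates (25 uM) preceded concentration-response follow-up of actives.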

[7] = molecular target: human Androgen Receptor (AR), AR (gene 367) (UniProt P10275); experiment: NVS_NR_hAR: NovaScreen (NVS) Nuclear Receptor Binding Assay for human Androgen Receptor (AR) (AID 2283332)
Chain of human Androgen Receptor (AR), AR (gene 367) (P10275 whole entry, looked up): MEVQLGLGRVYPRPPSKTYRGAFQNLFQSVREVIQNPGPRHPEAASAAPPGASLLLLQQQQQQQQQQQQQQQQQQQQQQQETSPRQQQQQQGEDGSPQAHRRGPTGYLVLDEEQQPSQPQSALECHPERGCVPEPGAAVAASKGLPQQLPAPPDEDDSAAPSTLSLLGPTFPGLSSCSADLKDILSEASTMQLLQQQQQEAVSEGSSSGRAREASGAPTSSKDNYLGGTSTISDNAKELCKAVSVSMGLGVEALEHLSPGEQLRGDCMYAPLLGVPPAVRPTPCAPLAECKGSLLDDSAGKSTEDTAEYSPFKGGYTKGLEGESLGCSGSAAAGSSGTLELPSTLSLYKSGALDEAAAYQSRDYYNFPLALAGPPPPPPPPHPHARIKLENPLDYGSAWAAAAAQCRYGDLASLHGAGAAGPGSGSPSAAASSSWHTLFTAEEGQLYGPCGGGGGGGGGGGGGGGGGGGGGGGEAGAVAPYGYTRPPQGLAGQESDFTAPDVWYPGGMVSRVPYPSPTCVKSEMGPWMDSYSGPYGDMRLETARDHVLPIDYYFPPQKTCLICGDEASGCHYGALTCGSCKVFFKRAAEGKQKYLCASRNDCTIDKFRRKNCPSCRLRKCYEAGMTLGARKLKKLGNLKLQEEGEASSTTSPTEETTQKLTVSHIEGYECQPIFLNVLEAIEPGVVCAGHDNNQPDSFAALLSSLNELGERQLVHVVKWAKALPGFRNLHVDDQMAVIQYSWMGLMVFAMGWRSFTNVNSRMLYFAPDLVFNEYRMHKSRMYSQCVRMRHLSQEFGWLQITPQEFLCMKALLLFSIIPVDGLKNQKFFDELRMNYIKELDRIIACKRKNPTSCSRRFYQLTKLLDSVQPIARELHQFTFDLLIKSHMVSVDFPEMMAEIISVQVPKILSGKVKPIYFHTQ
Procedure, shortened: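 LnCAP cell-free extract; radioligand displacement read by scintillation counting after 20 h. Primary screen single concentration 25 uM in duplicate, actives then run as concentration series; loss-of-signal fitted relative to DMSO baseline.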

Q: What does the source list for O=S1(=O)OC(c2cc(Br)c(O)c(Br)c2)(c2cc(Br)c(O)c(Br)c2)c2ccccc21?
A: AC50 [1]: 5.29 µM (active); AC50 [2]: 18.1 µM (active); outcome [3]: inactive; outcome [4]: inactive

Q: Which outcome [5] does the source give for CC1(C)[C@H](C(=O)O[C@H](C#N)c2cccc(Oc3ccccc3)c2)[C@@H]1/C=C(\Cl)C(F)(F)F here?
A: inactive

Q: What does the source list for O=C1c2ccccc2C(=O)C1C(=O)C(c1ccccc1)c1ccc(Cl)cc1 (configuration not stated)?
A: outcome [5]: inactive; outcome [6]: inactive; AC50 [2]: 26.4 µM (active); AC50 [3]: 17.6 µM (active); outcome [4]: inactive

Q: O=[N+]([O-])c1ccc(Nc2ccccc2)cc1 was tested. Which outcome [5] did it give?
A: inactive

Q: And the outcome [3]?
A: inactive

Q: What does the source list for Cc1ccccc1OP(=O)(Oc1ccccc1)Oc1ccccc1?
A: AC50 [1]: 1.28 µM (active); AC50 [5]: 0.284 µM (active)

Q: How did the AC50 [1] turn out when Cc1ccc(OP(=O)(Oc2ccc(C)cc2C)Oc2ccc(C)cc2C)c(C)c1 was run?
A: 0.422 µM (active)

Q: And the AC50 [5]?
A: 1.06 µM (active)

Q: How did the outcome [7] turn out when Nc1c(Oc2ccccc2)cc(O)c2c1C(=O)c1ccccc1C2=O was run?
A: inactive

Q: And the outcome [2]?
A: inactive

Q: What does the source list for CCOP(=S)(OCC)O/N=C(\C#N)c1ccccc1?
A: outcome [1]: inactive; AC50 [5]: 16.2 µM (active)

Q: With CCOCn1c(-c2ccc(Cl)cc2)c(C#N)c(Br)c1C(F)(F)F as the molecule, how does the AC50 [1] read?
A: 0.368 µM (active)

Q: What about the outcome [6] of the same molecule?
A: inactive

Q: What about the outcome [3] of the same molecule?
A: inactive

Q: What about the AC50 [4] of the same molecule?
A: 12.4 µM (active)

Q: With O=C1C=CC(=O)c2ccccc21 as the molecule, how does the AC50 [7] read?
A: 33.9 µM (active)

Q: Which results are given for CCCCOP(=O)(CCCC)OCCCC?
A: AC50 [1]: 6.98 µM (active); AC50 [5]: 1.62 µM (active)

Q: With COC(=O)Nc1cccc(OC(=O)Nc2cccc(C)c2)c1 as the molecule, how does the AC50 [1] read?
A: 0.323 µM (active)

Q: Which AC50 [1] does the source give for CCOP(=S)(OCC)SCS(=O)(=O)C(C)(C)C here?
A: 12.9 µM (active)

Q: And the AC50 [5]?
A: 2.02 µM (active)

Q: How did the AC50 [7] turn out when [Cl][Sn]([c]1ccccc1)([c]1ccccc1)[c]1ccccc1 was run?
A: 0.746 µM (active)

Q: And the outcome [2]?
A: inactive
